CHRM1 PAM: human CHRM1 positive allosteric modulation | CHO-K1 hM1, Fluo-8 calcium fluorescence, ACh EC20; 0% = ACh EC20, 100% = maximal ACh | activation, % at 3 µM | 0.088% of 360,000 active; in the data active = activation above about 19%, passing the limit was not always enough
Target sequence (P11229 whole entry, looked up): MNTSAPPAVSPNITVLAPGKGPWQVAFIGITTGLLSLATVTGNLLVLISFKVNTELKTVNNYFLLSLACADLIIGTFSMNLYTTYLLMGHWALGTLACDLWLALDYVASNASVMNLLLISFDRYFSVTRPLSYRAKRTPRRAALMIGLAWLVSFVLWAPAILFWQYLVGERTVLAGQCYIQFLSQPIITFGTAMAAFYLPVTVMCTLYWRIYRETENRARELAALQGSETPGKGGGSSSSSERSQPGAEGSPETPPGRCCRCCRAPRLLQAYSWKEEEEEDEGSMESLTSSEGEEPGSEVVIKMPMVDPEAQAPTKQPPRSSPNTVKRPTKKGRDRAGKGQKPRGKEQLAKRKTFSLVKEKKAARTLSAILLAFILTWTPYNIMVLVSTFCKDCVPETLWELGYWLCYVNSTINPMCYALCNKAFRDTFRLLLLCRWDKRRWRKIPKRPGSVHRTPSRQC
M1 ag: agonists of human M1 muscarinic receptor; P11229; CHO-K1 hM1, Fluo-8 calcium fluorescence, agonist mode; 0% DMSO, 100% acetylcholine EC100; activation, % at 3 µM; 0.33% of 360,000 active; AID 588814;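 active = activation above the run's mean compound activation plus 3 SD, cut at about 16% in these data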;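 note: peak over basal fluorescence ratio within a 140 s kinetic read after compound addition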
CHO-K1 Ca antag: nonselective inhibitor or artifact in parental CHO-K1 cells; ATP-induced calcium, Fluo-8 fluorescence; inhibition, % at 3 µM; 0.6% of 360,000 active;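 active = inhibition above a per-plate cutoff, the plate's mean sample inhibition plus 3 SD, cut at about 24% in these data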
M1 ag parental: nonselective activator or artifact in parental CHO-K1 cells; Fluo-8 calcium fluorescence; scaled to maximal ATP response, vehicle zero; activation, % at 3 µM; 0.48% of 360,000 active; in the data active = activation above about 15%;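 note: untransfected CHO-K1 host cells lacking M1 receptor as counterscreen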
CHO-K1 Ca PAM: nonselective activator or artifact in parental CHO-K1 calcium assay. ATP EC20, Fluo-8 calcium fluorescence; 0% at ATP EC20, 100% at ATP max. activation, % at 3 µM. 0.02% of 360,000 active. AID 602247;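 active = activation above the run cutoff, the mean activation of all test compounds plus 3 SD, cut at about 40% in these data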;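 note: peak over basal fluorescence ratio in a 140 s read after ATP addition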
M1 antag: human CHRM1 antagonism | P11229 | CHO-K1 hM1, Fluo-8 calcium fluorescence, ACh EC80 antagonist | inhibition, % at 3 µM | 1.3% of 360,000 active | AID 588852;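 active = percent inhibition above its own plate's cutoff, namely the mean of that plate's compound wells plus 3 SD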;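 note: peak over basal fluorescence ratio during 140 s after agonist addition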
Of the large screens only hits and unclear results are named; the others gave an inactive call. Rows were chosen to be rich in hits. Some 2.3% of all compounds tested hit in one or more screens of this group.

Cc1ccsc1C(=O)C1CCCN(Cc2ccc(-n3cccn3)cc2)C1 (stereo not given)	none
CC(=O)Nc1ccc(OC(=O)N2CCCCC2)cc1	none
NC(=O)c1ccsc1NC(=O)COC(=O)Cc1ccccc1	CHO-K1 Ca antag 24.6
Cc1ccc(-c2cc(-c3ccc(C)cc3)[n+](-c3ccccc3)c(-c3ccc(C)cc3)c2)cc1	M1 ag parental 16.9, M1 antag 51.4
O=C(COc1ccccc1Cl)N1CCCC(N2CCN(c3ccc(F)cc3)CC2)C1 (stereo not given)	M1 ag parental 15.2
O=c1[nH]c2ccccc2n1C1CCN(C(c2cccs2)c2nnnn2-c2ccc3c(c2)OCCO3)CC1 (stereo not given)	CHO-K1 Ca PAM 41.9
Clc1ccc(CNC2CN3CCC2CC3)cc1 (stereo not given)	none
O=C(c1ccc(Cl)cc1)C1CCCN(Cc2cccc3cccnc23)C1 (stereo not given)	M1 antag 58.5
COc1ccc(S(=O)(=O)N2Cc3ccccc3-n3nncc3C2)cc1	none
CC1CC2(C)C(CCC3C2CCC2(C)C(OP(=O)(N4CC4)N4CC4)CCC32)CC1=O (stereo not given)	M1 antag 102.1
O=C(COC(=O)Cc1ccccc1)NC12CC3CC(CC(C3)C1)C2	none
Cc1ccc(-c2cc(-c3ccccc3)cc(-c3ccccc3)[n+]2-c2ccccc2)cc1	CHO-K1 Ca antag 30.4, M1 antag 77.8
COc1cccc(C(=O)C2CCCN(Cc3ccc4nonc4c3)C2)c1 (stereo not given)	none
COc1ccc(C(=O)C2CCCN(Cc3ccon3)C2)c(OC)c1 (stereo not given)	none
COc1ccc(CN2CCCC(C(=O)c3cccc(Cl)c3)C2)cc1 (stereo not given)	M1 antag 42.2
FC(F)(F)c1cccc(NC2=NCCS2)c1	none
CCC(=NCc1ccco1)c1c(O)n(-c2ccccc2)c(=O)[nH]c1=O	CHO-K1 Ca antag 29.4
CN(C)c1ccc(-[n+]2c(-c3ccccc3)cc(-c3ccccc3)cc2-c2ccccc2)cc1	M1 antag 55.7
CS(=O)(=O)c1ccc(C2=C(CNC(=O)c3cccs3)[C@H]3CC[C@@H](C2)N3CCOc2ccccc2)cc1	M1 antag 35.0
O=C1C2CCN(CC2)[C@@H]1Cc1ccc2ccccc2c1O	M1 antag 40.1
COc1cc(C)c(CNCCc2c[nH]c3ccccc23)cc1C	M1 ag parental 16.0
S=C1CN=C(c2ccccc2)c2cc(Cl)ccc2N1	M1 ag 46.0
COc1ccc(C(=O)C2CCCN(Cc3cnc(C)s3)C2)cc1OC (stereo not given)	none
COc1ccc(-c2[nH]ncc2CNC(C)Cc2cccc(C)n2)cc1F (stereo not given)	none
O=C(c1ccc(Cl)cc1)C1CCCN(C2CCSCC2)C1 (stereo not given)	M1 antag 60.6
C[C@]12CC[C@@H](O)CC1=CCC1C2CC[C@@]2(C)C1C[C@@H](F)[C@@H]2O (stereo not given in full)	none
O=C(c1ccc(Cl)cc1)C1CCCN(Cc2ccc3nonc3c2)C1 (stereo not given)	M1 antag 43.4
COc1cccc(C(=O)C2CCCN(Cc3cccc4c3OCO4)C2)c1 (stereo not given)	M1 antag 65.1
CCn1ccnc1CN1CCCC(C(=O)c2ccc(SC)cc2)C1 (stereo not given)	M1 antag 77.2
CC(Cc1ccccc1Sc1ccccc1O)N(C)C (stereo not given)	M1 antag 97.8
Nc1cc(Cl)cc(C(=O)O)c1Cl	none
COc1ccccc1OCC#CCN1CCOCC1	none
Oc1cc(Cl)c(Cl)c(Cl)c1	M1 antag 23.1
COc1ccc(CN2CCCC(C(=O)c3ccc(Cl)cc3)C2)c(O)c1 (stereo not given)	none
O=C1NC(=O)C(CCc2ccncc2)(CCc2ccncc2)C(=O)N1CCc1ccccc1	M1 ag parental 17.2
OC(Cc1ccccc1)(c1ccccc1)C1CN2CCC1CC2 (stereo not given)	M1 antag 98.2
COc1ccc(C(=O)C2CCCN(CC3CCCCC3)C2)cc1OC (stereo not given)	M1 antag 77.6
C[C@H](CO)N1C[C@H](C)[C@H](CN(C)C(=O)Oc2ccccc2)OCc2cnnn2CCCC1=O	none
COc1ccccc1OCC(=O)N1CCCC(N2CCN(c3ccc(F)cc3)CC2)C1 (stereo not given)	none
CN1CCC2(CC1)N=C(c1ccc(F)cc1)C(=S)N2	M1 antag 26.1
OCC[N+]12CCC(CC1)C(C(O)(c1ccccc1)c1ccccc1)C2 (stereo not given)	none
Cc1nc2ccc(Cl)cc2c(-c2ccccc2)c1C(=O)O	none
COc1ccc(C(C)=O)cc1CC(C(=O)c1ccccc1)N(C)C (stereo not given)	none
COc1ccc(CCn2c(O)c(/C=N/N3CCOCC3)c(=O)[nH]c2=O)cc1OC	none
CSc1ccc(C(=O)C2CCCN(Cc3cnc(SC)nc3)C2)cc1 (stereo not given)	none
O=C(c1ccc(C(F)(F)F)cc1)C1CCCN(Cc2ccc(CO)o2)C1 (stereo not given)	M1 antag 61.1
COc1cccc(C(=O)C2CCCN(Cc3cnn(C(C)C)c3)C2)c1 (stereo not given)	none
CCCn1ncc(CN2CCCC(C(=O)c3cccc(OC)c3)C2)c1C (stereo not given)	M1 antag 93.9
CC(C)Oc1cccc(C(=O)C2CCCN(Cc3ccon3)C2)c1 (stereo not given)	M1 ag parental 19.4
O=[N+]([O-])c1cc(Cl)c(O)c(-[n+]2c(-c3ccccc3)cc(-c3ccccc3)cc2-c2ccccc2)c1	none
CCCn1cc(CN2CCCC(C(=O)c3cccc(OC)c3)C2)c(C)n1 (stereo not given)	none
O=C(c1ccc(Cl)cc1)C1CCCN(Cc2cccc3ncccc23)C1 (stereo not given)	M1 antag 51.3
COc1ccc(C(=O)C2CCCN(Cc3ccsc3)C2)cc1OC (stereo not given)	none
Oc1cc(Cl)c(Cl)c(Cl)c1Cl	none
O=c1cc(C(F)(F)F)c2cc3c4c(c2o1)CCCN4CCC3	M1 ag 120.1, CHO-K1 Ca antag 59.2, M1 ag parental 88.8, M1 antag 67.2
Fc1ccccc1CNC1CN2CCC1CC2 (stereo not given)	M1 antag 45.4
Cc1ccc(-n2c(=O)[nH]c3ccccc3c2=O)cc1[N+](=O)[O-]	none
